# Reference: the supplement of paper PMC7411054
# Counter-ions that a name gives are not always drawn.
# Experiments:
# Settings in all cases: treatment time: 24 h
# A549-ACTB-RAB5A [1] = experiment: lowest phenotypically active concentration; higher = less potent
# Summary of the method: (§1)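 After 24 h at 0.3, 1, 3 or 9 µM, with four wells per treatment, fifteen gene-edited A549, HepG2 and WPMY1 reporter lines carrying BFP, GFP and RFP/FusionRed were imaged live. Each well's live-cell features were expressed relative to solvent control wells. Deviation required ≥3 of 4 wells past the 95th percentile of control Euclidean distances, and reproducibility a median replicate Pearson correlation over the 95th percentile of non-replicates. Phenotypic activity rested on both.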
# A549-GM130-SQSTM1 [2] = experiment: as above
# Summary of the method: as §1
# WPMY1-GM130-SQSTM1 [3] = experiment: as above
# Summary of the method: as §1
# A549-ACTB-RAB5A [4] = experiment: phenotypically active (imaging signature differs from DMSO and reproducible) at any of 0.3-9 uM (binary (1 = active, 0 = inactive)); higher = active
# Summary of the method: as §1
# A549-CANX-COX4 = experiment: as above
# Summary of the method: as §1
# A549-GM130-SQSTM1 [5] = experiment: as above
# Summary of the method: as §1
# A549-TP53BP1-CLTA = experiment: as above
# Summary of the method: as §1
# A549-TUBA1B-RELA = experiment: as above
# Summary of the method: as §1
# HepG2-ACTB-RAB5A [6] = experiment: as above
# Summary of the method: as §1
# HepG2-CANX-COX4 = experiment: as above
# Summary of the method: as §1
# HepG2-GM130-SQSTM1 = experiment: as above
# Summary of the method: as §1
# HepG2-TP53BP1-CLTA = experiment: as above
# Summary of the method: as §1
# HepG2-TUBA1B-RELA = experiment: as above
# Summary of the method: as §1
# WPMY1-ACTB-RAB5A = experiment: as above
# Summary of the method: as §1
# WPMY1-CANX-COX4 = experiment: as above
# Summary of the method: as §1
# WPMY1-GM130-SQSTM1 [7] = experiment: as above
# Summary of the method: as §1
# WPMY1-TP53BP1-CLTA = experiment: as above
# Summary of the method: as §1
# WPMY1-TUBA1B-RELA = experiment: as above
# Summary of the method: as §1
# HepG2-ACTB-RAB5A [8] = experiment: lowest phenotypically active concentration; higher = less potent
# Summary of the method: as §1
SMILES,lowest phenotypically active concentration (A549-ACTB-RAB5A [1]) [µM],lowest phenotypically active concentration (A549-GM130-SQSTM1 [2]) [µM],lowest phenotypically active concentration (WPMY1-GM130-SQSTM1 [3]) [µM],phenotypically active (A549-ACTB-RAB5A [4]),phenotypically active (A549-CANX-COX4),phenotypically active (A549-GM130-SQSTM1 [5]),phenotypically active (A549-TP53BP1-CLTA),phenotypically active (A549-TUBA1B-RELA),phenotypically active (HepG2-ACTB-RAB5A [6]),phenotypically active (HepG2-CANX-COX4),phenotypically active (HepG2-GM130-SQSTM1),phenotypically active (HepG2-TP53BP1-CLTA),phenotypically active (HepG2-TUBA1B-RELA),phenotypically active (WPMY1-ACTB-RAB5A),phenotypically active (WPMY1-CANX-COX4),phenotypically active (WPMY1-GM130-SQSTM1 [7]),phenotypically active (WPMY1-TP53BP1-CLTA),phenotypically active (WPMY1-TUBA1B-RELA),lowest phenotypically active concentration (HepG2-ACTB-RAB5A [8]) [µM]
Cc1ccc(O)c([C@H](CCN(C(C)C)C(C)C)c2ccccc2)c1 [Tolterodine L-tartrate],9,9,9,1 (active),0 (inactive),1 (active),0 (inactive),0 (inactive),0 (inactive),0 (inactive),0 (inactive),0 (inactive),0 (inactive),0 (inactive),0 (inactive),1 (active),0 (inactive),0 (inactive),
CC(C)(C)c1ccc(C(O)CCCN2CCC(C(O)(c3ccccc3)c3ccccc3)CC2)cc1 (configuration not stated) [terfenadine],9,3,3,1 (active),0 (inactive),1 (active),0 (inactive),0 (inactive),1 (active),0 (inactive),0 (inactive),0 (inactive),1 (active),0 (inactive),0 (inactive),1 (active),0 (inactive),1 (active),3
Cc1ccc(S(=O)(=O)c2ccc([N+](=O)[O-])o2)cc1,3,3,3,1 (active),0 (inactive),1 (active),0 (inactive),0 (inactive),1 (active),0 (inactive),1 (active),0 (inactive),1 (active),1 (active),1 (active),1 (active),1 (active),1 (active),9
CC[C@H](CO)Nc1nc(Nc2cccc(-c3ccccn3)c2)c2ncn(C(C)C)c2n1 [(R)-DRF053 dihydrochloride],9,9,,1 (active),0 (inactive),1 (active),0 (inactive),0 (inactive),1 (active),0 (inactive),1 (active),1 (active),1 (active),0 (inactive),1 (active),0 (inactive),0 (inactive),1 (active),9
O=C(CCCCCCC(=O)Nc1ccc([C@H]2O[C@@H](CSc3nc(-c4ccccc4)c(-c4ccccc4)o3)C[C@@H](c3ccc(CO)cc3)O2)cc1)NO [Tubacin],9,9,3,1 (active),0 (inactive),1 (active),0 (inactive),0 (inactive),0 (inactive),0 (inactive),0 (inactive),0 (inactive),0 (inactive),1 (active),1 (active),1 (active),1 (active),1 (active),
